Screens deposited in PubChem by Sanford-Burnham Center for Chemical Genomics.
Rows were chosen to be rich in hits. Some 1.8% of all compounds tested hit in one or more screens of this group.
p-CIP stab down: compounds decreasing mouse p/CIP protein stability; Q05BA5; F442A p/CIP-EGFP cells, EGFP fluorescence, 16 h; decrease of EGFP signal, % at 10 µM; 0.01% of 290,000 active; AID 1984;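 active = EGFP signal decrease of at least 30% at 10 µM or well 3 SD below plate mean, unless failing retest; inactive = the rest, including hits failing retest or dose response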
PHOSPHO1 block: blocks human PHOSPHO1 phosphatase activity. 1.1% of 290,000 active. Q8TCT1. AID 1565. recombinant PHOSPHO1, absorbance phosphatase assay. inhibition, % at 13.3 µM; in the data active = inhibition above about 60%
Target sequence (Q8TCT1 whole entry, looked up): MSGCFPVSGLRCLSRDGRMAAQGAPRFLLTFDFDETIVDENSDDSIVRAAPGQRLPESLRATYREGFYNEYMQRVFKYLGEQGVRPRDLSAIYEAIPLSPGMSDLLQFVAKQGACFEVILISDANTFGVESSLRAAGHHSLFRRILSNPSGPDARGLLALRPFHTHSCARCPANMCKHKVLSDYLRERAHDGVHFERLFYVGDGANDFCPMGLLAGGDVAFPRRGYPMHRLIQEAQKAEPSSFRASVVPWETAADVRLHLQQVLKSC
NadD block: inhibitors of Staphylococcus aureus NadD; purified NadD enzyme, colorimetric absorbance read-out; inhibition, % at 20 µM; 0.78% of 360,000 active; AID 602399; in the data active = inhibition above about 26%
UBC9 SUMO inh: inhibitors of human SUMOylation (UBC9) | inhibition, % at 35 µM | HTRF SUMOylation assay, SAE1/SAE2 + UBC9, in vitro | AID 2006 | 0.36% of 290,000 active; in the data active = inhibition above about 50%, passing the limit was not always enough
Target sequence (P63279 whole entry, looked up): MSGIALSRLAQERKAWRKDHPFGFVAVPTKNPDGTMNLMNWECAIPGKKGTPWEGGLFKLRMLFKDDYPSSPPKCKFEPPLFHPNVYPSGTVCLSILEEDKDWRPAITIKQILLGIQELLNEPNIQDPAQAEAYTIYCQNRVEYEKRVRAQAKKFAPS
* marks the source's active call; other numbers are inactive results; nt = not tested or not shown.

SMILES	p-CIP stab down	PHOSPHO1 block	NadD block	UBC9 SUMO inh
CC(=O)c1ccc(-n2c(-c3cc(-c4ccsc4)n[nH]3)n[nH]c2=S)cc1	3	65*	-1	-2
CCCCn1c(NC(C)=O)c(C#N)c2nc3ccccc3nc21	-22	-2	1	102*
Cc1ccc(OCc2nnc(SCC(=O)Nc3ccc4c(c3)OCO4)n2C)cc1	-11	35	4	14
COc1cc(NCCCn2cnc3c(OC)ncnc32)cc(OC)c1OC	nt	nt	6	nt
CCCCn1c(NC(=O)c2ccco2)c(S(=O)(=O)c2ccc(C)cc2)c2nc3ccccc3nc21	-13	-3	24	100*
N#Cc1c(C(F)(F)F)cc(-c2ccco2)nc1SCc1ccncc1	-28	82*	14	26
COC(=O)CSC1=NS(=O)(=O)c2ccccc21	-11	-4	-5	8
N#Cc1c(N)sc(=S)c2c1CCCC2	-9	99*	0	0
NS(=O)(=O)c1ccc(CCN2C(=O)/C(=C\c3ccc(Cl)cc3)SC2=S)cc1	-14	-13	33*	16
O=C(Nc1ncc(Cc2cccc([N+](=O)[O-])c2)s1)c1ccco1	-1	60*	-5	14
CCCn1c(=O)c2c(C(=O)OCC)cc(-c3ccco3)nc2n(CCC)c1=O	-11	12	-3	34
N#Cc1c(-c2cccnc2)c2c([nH]c1=S)CCCC2	-8	74*	6	31
O=C(CN1CCN(Cc2ccc3c(c2)OCO3)CC1)c1c[nH]c2ccccc12	-3	84*	-4	8
CCOC(=O)C(c1nc2ccccc2[nH]1)n1c(-c2ccccn2)nc2ccccc21 (centres undefined)	nt	nt	1	nt
CCc1nnc2n1N=C(c1ccc(-c3cc(Cl)ccc3Cl)o1)CS2	-10	90*	18	41
C#CCOCCOCCOCCNc1nc(N2CCN(C(=O)CCCCCCCCCCNC(=O)[C@H]([C@@H](C)CC)n3cc(CCCCN=C(N)N)nn3)CC2)nc(N2CCN(C(=O)CCCCCCCCCCNC(=O)[C@@H]([C@H](C)O)n3cc(C)nn3)CC2)n1	nt	nt	40*	nt
COc1ccc(-c2c(-c3cc(OC)cc(OC)c3)n(C)c3ccc(-c4cc(F)cc(OC)c4)cc23)cc1	nt	nt	13	nt
Cc1cccc2cc(COC(=O)c3cccnc3)c(=O)[nH]c12	3	78*	3	17
Cc1ccc(C#N)c(SCc2ccccc2F)n1	-1	16	-7	8
Cc1ccc(S(=O)(=O)c2c(N)n(NC(=O)c3ccccc3C)c3nc4ccccc4nc23)cc1	9	3	20	14
O=C(N/N=C/c1ccc(O)c(Br)c1)c1cc2c(ccc3ccccc32)o1	-6	17	50*	9
CCOC(=O)c1c(NS(=O)(=O)c2ccc(Br)cc2)sc2c1CCC2	nt	nt	22	nt
CC(C)(C)OC(=O)N1CCN(C(c2ccnc3ccccc23)c2nnnn2-c2ccc3c(c2)OCCO3)CC1 (centres undefined)	nt	nt	2	nt
COc1ccc(Cc2nc3c([nH]2)c(=O)n(C)c(=O)n3C)cc1OC	nt	nt	-5	nt
Cc1cc(C(=O)CSc2nnc(-c3cccs3)n2Cc2ccccc2)c(C)n1C	-8	90*	4	21
SMILES	p-CIP stab down	PHOSPHO1 block	NadD block	UBC9 SUMO inh
CSC[C@H]1CN(c2ccccc2)C(=O)[C@@H]1CC(=O)Nc1ccc(Br)cc1	nt	nt	4	nt
COc1ccc2c(c1)S/C(=C\C(=O)c1ccncc1)N2C	-21	70*	2	12
CC(Nc1nc(Nc2ccc(F)cc2)nc(SCC(N)=O)n1)c1ccccc1 (centres undefined)	-7	19	2	-17
O=C1OCC(Cn2c3ccccc3c3ccccc32)O1 (centres undefined)	-2	78*	-4	-3
C=CCc1c(C)nc(SC)nc1Nc1ccc(C(=O)O)cc1	5	-11	-2	12
Cc1cnc(NC(=O)c2ccc(-c3ccc([N+](=O)[O-])cc3)o2)s1	nt	nt	9	nt
CC(C)CNC(=S)NNC(=O)CC(C)O (centres undefined)	-11	61*	3	16
CC1CN(C(=O)Cn2cc(S(=O)(=O)CC(=O)N3CCOCC3)c3ccccc32)CC(C)O1 (centres undefined)	-4	66*	3	1
CC(=O)CC1c2cc(F)ccc2C=C(c2ccsc2)N1c1ccc(C#CC2(O)CCCCC2)cc1 (centres undefined)	nt	nt	22	nt
O=C(N/N=C/c1c[nH]c2ccccc12)C1CC(=O)N(c2ccccc2)C1 (centres undefined)	0	73*	-8	7
CCCc1nc2ccc(NC(C)=O)cc2c(=O)n1Cc1ccccc1Cl	0	35	-4	5
Cc1ccc(S(=O)(=O)/N=C2\C=C(NS(=O)(=O)c3ccccc3)C(=O)c3ccccc32)cc1	nt	nt	13	nt
CCn1c(CSc2nc3ccccc3s2)n[nH]c1=S	-8	96*	3	-2
O=C(NN(C(=O)c1ccccc1)c1cccs1)c1ccccc1	nt	nt	2	nt
CCC[C@@H]1CCCC/C=C\CCCC(=O)OCCN1C(=O)OC(C)(C)C	nt	nt	2	nt
CCc1nc2ccc(C(=O)N(CC)CCN(C)C)cn2c1N(C)C(=O)C1CCCCC1	nt	nt	7	nt
Cc1cccc(-c2cc(C(=O)Nc3ccc4c(c3)OCCO4)c3ccccc3n2)c1	-6	45	18	-11
CCC1=NN(C(=O)C(=O)Nc2ccc(OC)cc2)C(O)(C(F)(F)F)C1 (centres undefined)	-12	72*	0	-19
COc1ccc(/C=C2\C(=O)N(c3c(Cl)cc(Cl)cc3Cl)N=C2NC(=O)c2cccc([N+](=O)[O-])c2)cc1	3	-1	84*	13
Cc1cc(C(=O)N/N=C2\CC(=O)c3ccccc32)c(C)n1-c1ccc(F)cc1	9	14	31*	36
COc1ccc(OC)c(-c2c3c([nH]c(=S)c2C#N)CCCC3)c1	-1	-27	4	12
O=C(CSc1nccn1-c1cccc(Cl)c1)Nc1ccc2c(c1)OCCO2	-13	74*	-8	11
Cn1c(C(=O)N2CCN(c3nc4ccccc4s3)CC2)cc2sccc21	12	-30	-5	-26
Cc1ccc(C2/C(=C(/O)c3ccccc3)C(=O)C(=O)N2CCN2CCOCC2)o1 (centres undefined)	-2	76*	-3	14
Cc1cccc(Cn2c(NC3CCCC3)nc3c2c(=O)[nH]c(=O)n3C)c1	nt	nt	3	nt
SMILES	p-CIP stab down	PHOSPHO1 block	NadD block	UBC9 SUMO inh
Cc1ccc([N+](=O)[O-])cc1S(=O)(=O)Nc1ccc(-c2ccc(N3CCOCC3)nn2)cc1	nt	nt	12	nt
CC(=O)c1cccc(NC(=O)COC(=O)C2=COCCO2)c1	-4	68*	4	-10
O=Nc1c(O)n(Cc2cccc(Cl)c2)c2ccccc12	-5	33	-6	15
CC(C)(C)OC(=O)N1CCC[C@@H]1C(=O)N1CCC[C@@H]1C(=O)NCc1ccccc1Cl	nt	nt	-1	nt
CCn1c(-c2ccc(-c3ccccc3)cc2)c[nH]c1=S	-4	97*	11	3
COc1ccc(OC)c(/C=C2\S/C(=N/NC(=O)c3ccc4ccccc4c3)NC2=O)c1	-3	-10	70*	nt
O=c1/c(=C\c2cc([N+](=O)[O-])cc([N+](=O)[O-])c2O)sc2nc3ccccc3n12	9	67*	19	26
CNC[C@H]1Oc2cc(Br)ccc2S(=O)(=O)N([C@H](C)CO)C[C@H]1C	nt	nt	-6	nt
COCCn1c(-c2ccc(SC)cc2)nc2c1c(=O)[nH]c(=O)n2CC(C)C	-10	15	-3	16
Cc1ccc(Cl)cc1NC(=O)CCNC(=O)N1CC(=O)Nc2ccccc21	-1	-22	1	12
COc1ccc(-c2cc3c(=O)n(CC(=O)Nc4ccc(Cl)cc4)nc(C)n3n2)cc1	-1	13	2	9
O=C(NC1CC1)c1ccc(-c2cnc3cccnn23)cc1	nt	nt	0	nt
